PubChem BioAssay (NCATS)
Records with an inconclusive call do not appear. Where a call stands in place of a potency, no number is given. Values without a mark were called inactive. Activity calls are given as the source filed them. The call rests on the fitted dose curve; in most records, active means well fitted curve in the direction sought with a large enough effect; inconclusive means small, poorly fitted or top-dose-only effect, or another doubt; inactive means no such curve, though single readings can be large; an effect the other way counts as inactive or inconclusive.

Legend:
HEK293 = test: Cytotoxic Profiling of Annotated Libraries Using Quantitative High-Throughput Screening (AID 1296008); settings: Five cell lines viability, CellTiter-Glo ATP luminescence, 48-72 h; max response: stronger effect = lower value; further: nearly all actives have a fitted effect of over 60% in size; further: potency means the concentration at half of the fitted maximal effect
How it was run: (§1)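 Compounds were pin-transferred onto cells and incubated 48 or 72 hr at 37 degree Celsius, 95% humidity. CellTiter-Glo was added, plates sat 10 min at room temperature, then ATP-coupled luminescence was imaged as the viability read-out.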

HaCat [1] = test: as above; settings: Five cell lines viability, CellTiter-Glo ATP luminescence, 48-72 h; max response: stronger effect = lower value
How it was run: as §1

HACAT [2] = test: qHTS assay to identify novel small-molecules to repurpose for Merkel cell carcinoma treatment (AID 1296009); settings: MCC and control cell lines, CellTiter-Glo viability, 72 h; at 44.8 µM (top of the series) unless noted; further: nearly all actives have a fitted effect of over 60% in size
How it was run: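 qHTS format: cells treated with library compounds in DMSO across 8 (NPC) or 11 (MIPE) concentrations. Readout after 72 hr at 37 degree celsius was CellTiter-Glo luminescence.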

CAOV3 = test: Primary qHTS to identify gynecologic anti-cancer compounds using libraries of approved drugs and bioactive compounds (AID 1345084); settings: Gynecologic cancer cell panel viability, ATPlite luminescence, 48 h; series mostly up to 57.5 µM; further: nearly all actives have a fitted effect of over 55% in size; further: potency means the concentration at half of the fitted maximal effect
How it was run: (§2)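 Cells, 1,000 per well, were allowed to settle for 16 h at 37 C before compound addition. Five concentrations were tested for 48 h, and viability was read by ATPlite luminescence after 15 min at room temperature.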

CASKI = test: as above; settings: Gynecologic cancer cell panel viability, ATPlite luminescence, 48 h; series mostly up to 57.5 µM
How it was run: as §2

HeLa = test: as above; settings: Gynecologic cancer cell panel viability, ATPlite luminescence, 48 h; series mostly up to 57.5 µM
How it was run: as §2

JEG-3 = test: as above; settings: Gynecologic cancer cell panel viability, ATPlite luminescence, 48 h; series mostly up to 57.5 µM
How it was run: as §2

OV90 = test: as above; settings: Gynecologic cancer cell panel viability, ATPlite luminescence, 48 h; series mostly up to 57.5 µM
How it was run: as §2

NIH3T3 = test: Cytotoxic Profiling of Annotated Libraries Using Quantitative High-Throughput Screening (AID 1296008); settings: Five cell lines viability, CellTiter-Glo ATP luminescence, 48-72 h; max response: stronger effect = lower value; further: nearly all actives have a fitted effect of over 60% in size; further: potency means the concentration at half of the fitted maximal effect
How it was run: as §1

Es-2 = test: Primary qHTS to identify gynecologic anti-cancer compounds using libraries of approved drugs and bioactive compounds (AID 1345084); settings: Gynecologic cancer cell panel viability, ATPlite luminescence, 48 h; series mostly up to 57.5 µM; further: nearly all actives have a fitted effect of over 55% in size; further: potency means the concentration at half of the fitted maximal effect
How it was run: as §2

Hek293T = test: as above; settings: Gynecologic cancer cell panel viability, ATPlite luminescence, 48 h, control line for the selectivity index; series mostly up to 57.5 µM
How it was run: as §2

C33A = test: as above; settings: Gynecologic cancer cell panel viability, ATPlite luminescence, 48 h; series mostly up to 57.5 µM
How it was run: as §2

Q: With `COc1cc([C@H]2O[C@H](c3cc(OC)c4c(c3)OCO4)[C@H](C)[C@H]2C)cc(OC)c1OC` as the molecule, how does the Potency (HEK293) read?
A: 0.893 µM (active)

Q: What about the outcome (HaCat [1]) of the same molecule?
A: inactive

Q: What about the outcome (HACAT [2]) of the same molecule?
A: inactive [at 17.4 µM]

Q: What about the Potency (CAOV3) of the same molecule?
A: inactive

Q: What about the Potency (CASKI) of the same molecule?
A: inactive

Q: And the Potency (HeLa)?
A: inactive

Q: And the Potency (JEG-3)?
A: inactive

Q: And the Potency (OV90)?
A: 8.91 µM (active)

Q: Which Potency (HEK293) does the source give for `C=C1C(=O)O[C@@H]2/C=C(\CO)CC/C=C(/C=O)C[C@@H](O)[C@@H]12` here?
A: 8.2 µM (active)

Q: And the Potency (HaCat [1])?
A: 18.4 µM (active)

Q: What about the Potency (NIH3T3) of the same molecule?
A: 16.4 µM (active)

Q: What about the Potency (CASKI) of the same molecule?
A: inactive

Q: And the Potency (Es-2)?
A: 31.6 µM (active)

Q: And the Potency (HeLa)?
A: inactive

Q: And the Potency (Hek293T)?
A: 28.2 µM (active)

Q: And the Potency (JEG-3)?
A: inactive

Q: With `CC(C)C[C@H](C(=O)O)c1cc(-c2ccc(C(F)(F)F)cc2)cc(-c2ccc(C(F)(F)F)cc2)c1` as the molecule, how does the Potency (HEK293) read?
A: 10.3 µM (active)

Q: What about the max response (HaCat [1]) of the same molecule?
A: 1.64%

Q: What about the Potency (C33A) of the same molecule?
A: inactive

Q: And the Potency (CASKI)?
A: inactive

Q: What about the Potency (Es-2) of the same molecule?
A: inactive

Q: And the Potency (JEG-3)?
A: inactive

Q: What does the source list for `Cc1nc(NC(=O)N2CCC[C@H]2C(N)=O)sc1-c1ccnc(C(C)(C)C(F)(F)F)c1`?
A: Potency (HEK293): 16.4 µM (active); Potency (HaCat [1]): 3.66 µM (active); Potency (C33A): inactive; Potency (Es-2): inactive; Potency (HeLa): inactive; Potency (Hek293T): inactive; Potency (JEG-3): inactive

Q: `COc1ccc(CN2CCN(C(=O)CCNC(=O)c3ccc(C(C)(C)C)cc3)CC2)cc1` was tested. Which Potency (HEK293) did it give?
A: 7.31 µM (active)

Q: What about the max response (HaCat [1]) of the same molecule?
A: 3.77%

Q: And the max response (NIH3T3)?
A: 3.24%

Q: What about the Potency (CAOV3) of the same molecule?
A: inactive

Q: What about the Potency (CASKI) of the same molecule?
A: inactive

Q: What about the Potency (Es-2) of the same molecule?
A: inactive

Q: What about the Potency (HeLa) of the same molecule?
A: inactive

Q: What about the Potency (JEG-3) of the same molecule?
A: inactive

Q: What about the Potency (OV90) of the same molecule?
A: inactive

Q: What does the source list for `NC(=O)c1cnc(N[C@@H]2CCCC[C@H]2N)nc1Nc1cccc(-n2nccn2)c1`?
A: Potency (HEK293): 20.6 µM (active); Potency (HaCat [1]): 18.4 µM (active); Potency (C33A): inactive; Potency (CASKI): inactive; Potency (Es-2): inactive; Potency (HeLa): inactive; Potency (Hek293T): inactive; Potency (JEG-3): inactive

Q: For `O=C(Nc1ccc(C(O)(C(F)(F)F)C(F)(F)F)cc1)c1ccc(C(F)(F)F)cc1`, which Potency (HEK293) is on record?
A: 10.3 µM (active)

Q: And the Potency (HaCat [1])?
A: 8.2 µM (active)

Q: And the Potency (NIH3T3)?
A: 20.6 µM (active)

Q: And the Potency (JEG-3)?
A: inactive

Q: With `C#Cc1cccc(Nc2nc3cc(C(=O)O)ccc3c3cncnc23)c1` as the molecule, how does the Potency (HEK293) read?
A: 16.4 µM (active)

Q: And the Potency (HaCat [1])?
A: 7.31 µM (active)

Q: And the max response (NIH3T3)?
A: -50.8%

Q: And the Potency (C33A)?
A: inactive

Q: And the Potency (HeLa)?
A: 11.2 µM (active)

Q: What about the Potency (JEG-3) of the same molecule?
A: inactive

Q: `COc1ccc2nc(-c3cc(OC)c(OC)c(OC)c3)cc(C(=O)NCC(=O)Nc3ccc(C(C)=O)cc3)c2c1` was tested. Which Potency (HEK293) did it give?
A: 7.31 µM (active)

Q: And the max response (HaCat [1])?
A: -18%

Q: And the Potency (C33A)?
A: inactive

Q: And the Potency (CAOV3)?
A: inactive

Q: And the Potency (CASKI)?
A: inactive

Q: And the Potency (Es-2)?
A: inactive

Q: What about the Potency (HeLa) of the same molecule?
A: inactive

Q: And the Potency (Hek293T)?
A: inactive

Q: And the Potency (OV90)?
A: inactive

Q: For `c1ccc(-c2cnn3cc(-c4ccc(OCCN5CCOCC5)cc4)cnc23)cc1`, which Potency (HEK293) is on record?
A: 2.31 µM (active)

Q: What about the outcome (HaCat [1]) of the same molecule?
A: inactive

Q: What about the outcome (HACAT [2]) of the same molecule?
A: inactive

Q: What about the Potency (CASKI) of the same molecule?
A: inactive

Q: What about the Potency (HeLa) of the same molecule?
A: inactive

Q: And the Potency (JEG-3)?
A: inactive

Q: Which Potency (HEK293) does the source give for `Cc1nc2ccc(-n3ncc(C(=O)c4cc5ccccc5[nH]4)c3N)cc2[nH]1` here?
A: 5.8 µM (active)

Q: What about the max response (HaCat [1]) of the same molecule?
A: -16.7%

Q: What about the Potency (NIH3T3) of the same molecule?
A: 9.2 µM (active)

Q: And the Potency (HeLa)?
A: 28.2 µM (active)

Q: And the Potency (Hek293T)?
A: 14.1 µM (active)

Q: And the Potency (OV90)?
A: 14.1 µM (active)

Q: Which Potency (HEK293) does the source give for `CN(C)CCN(Cc1ccccc1)C(=O)c1cc(-c2ccc(F)cc2)n2nc(C(C)(C)C)cc2n1` here?
A: 14.6 µM (active)

Q: What about the max response (HaCat [1]) of the same molecule?
A: -107%

Q: What about the Potency (C33A) of the same molecule?
A: inactive

Q: And the Potency (CASKI)?
A: inactive

Q: What about the Potency (Es-2) of the same molecule?
A: inactive

Q: What about the Potency (HeLa) of the same molecule?
A: inactive

Q: And the Potency (Hek293T)?
A: inactive

Q: And the Potency (JEG-3)?
A: inactive

Q: `COc1cc2c(cc1NS(=O)(=O)c1ccc(Br)cc1C)n(C)c(=O)n2C` was tested. Which Potency (HEK293) did it give?
A: 1.46 µM (active)

Q: And the max response (HaCat [1])?
A: 0.2%

Q: And the max response (NIH3T3)?
A: 1.72%

Q: And the Potency (CAOV3)?
A: 3.55 µM (active)

Q: What about the Potency (CASKI) of the same molecule?
A: inactive

Q: What about the Potency (HeLa) of the same molecule?
A: inactive

Q: And the Potency (JEG-3)?
A: inactive

Q: For `NCC1CCN(c2nccc(-c3ccc4ccccc4c3)n2)CC1`, which Potency (HEK293) is on record?
A: 11.6 µM (active)

Q: And the Potency (HaCat [1])?
A: 6.51 µM (active)

Q: And the Potency (C33A)?
A: 28.2 µM (active)

Q: What about the Potency (CAOV3) of the same molecule?
A: 28.2 µM (active)

Q: And the Potency (Es-2)?
A: inactive

Q: What about the Potency (HeLa) of the same molecule?
A: 14.1 µM (active)

Q: And the Potency (JEG-3)?
A: inactive

Q: What about the Potency (OV90) of the same molecule?
A: inactive
